# Laboratory results from PubChem BioAssay (EPA / NIEHS).
# Records with an inconclusive call do not appear. Activity calls are given as the source filed them. Rule for the calls, unless noted: active = hit-call score of the fitted dose curve at least 0.9, where 1 is the maximum; inactive = score below 0.9.
# Assays:
# [1] = read-out: Vascular cell adhesion molecule 1 (VCAM1), VCAM1 (gene 7412); assay: BSK_LPS_VCAM1: BioMAP Diversity Plus: LPS Assay for Vascular cell adhesion molecule 1 (VCAM1) Biomarker Activity (AID 2283086); conditions: primary human HUVEC with PBMC; actives raise or lower the signal
# Method in brief: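 Human umbilical vein endothelial cells co-cultured with PBMC and stimulated with LPS; VCAM-1 measured by ELISA 24 h after dosing. Bidirectional curve fitting against DMSO baseline; cytotoxicity tracked in parallel by SRB total-protein staining.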
# [2] = read-out: CD38, CD38 (gene 952); assay: BSK_SAg_CD38: BioMAP Diversity Plus: SAg Assay for CD38 Biomarker Activity (AID 2283087); conditions: primary human HUVEC with PBMC; actives raise or lower the signal
# Method in brief: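 Human HUVEC plus PBMC co-culture stimulated with superantigen; CD38 measured by ELISA 24 h after chemical dosing. Fluorescence read-out, bidirectional fit against DMSO; cytotoxicity tracked in parallel by SRB and Alamar Blue.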
# [3] = read-out: CD40, CD40 (gene 958); assay: BSK_SAg_CD40: BioMAP Diversity Plus: SAg Assay for CD40 Biomarker Activity (AID 2283088); conditions: primary human HUVEC with PBMC; actives raise or lower the signal
# Method in brief: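 CD40 is measured by fluorescence ELISA in an endothelial/PBMC primary human co-culture at 24 h post-dose. Fitting is bidirectional, DMSO baseline. Parallel SRB staining (560 nm) flags cytotoxicity.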
# [4] = read-out: Monocyte Chemoattractant Protein-1 (MCP1), CCL2 (gene 6347); assay: BSK_SAg_MCP1: BioMAP Diversity Plus: SAg Assay for Monocyte Chemoattractant Protein-1 (MCP1) Biomarker Activity (AID 2283090); conditions: primary human HUVEC with PBMC; actives raise or lower the signal
# Method in brief: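 MCP-1 levels in the endothelial–PBMC SAg co-culture were quantified by ELISA at 24 h post-dosing; both increases and decreases versus DMSO scored. Cytotoxicity monitored by SRB total protein in parallel cultures.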
# [5] = read-out: E-selectin (Homo sapiens) (UniProt P16581); assay: BSK_SAg_Eselectin: BioMAP Diversity Plus: SAg Assay for Eselectin Biomarker Activity (AID 2283091); conditions: primary human HUVEC with PBMC; actives raise or lower the signal
# Method in brief: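 Cell-surface E-selectin is read by ELISA at 24 h in the SAg co-culture of HUVEC and PBMC. Curves are fitted in both directions relative to DMSO. Parallel SRB total-protein staining tracks overt toxicity.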
# [6] = read-out: Monokine induced gamma interferon (MIG), CXCL9 (gene 4283); assay: BSK_SAg_MIG: BioMAP Diversity Plus: SAg Assay for Monokine induced gamma interferon (MIG) Biomarker Activity (AID 2283092); conditions: primary human HUVEC with PBMC; actives raise or lower the signal
# Method in brief: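 Endothelial cells and PBMC were co-cultured, exposed to test chemicals, and sampled 24 h later. MIG was measured by ELISA, and responses were fitted in both directions relative to DMSO.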
# [7] = BSK_SAg_PBMCCytotoxicity: PBMC Cytotoxicity Assessment in the BioMAP Diversity Plus: SAg Assay (AID 2283093); conditions: primary human HUVEC with PBMC;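 note: PBMC viability measured as Alamar Blue reduction fluorescence at 546/580 nm; fitted both ways against DMSO so a hit may be loss or gain of signal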;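 for AC50: PBMC superantigen activated with SEB plus TSST-1 one hour after compound addition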
# Method in brief: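 Compound added to 75,000 PBMC/well for 1 h; SEB and TSST-1 then added at 20 ng/mL final each; 90 h incubation; Alamar Blue 6 h; read 546/580 nm ex/em. Activity fitted bidirectionally relative to DMSO baseline.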
# [8] = read-out: Interleukin-8 (IL8), CXCL8 (gene 3576); assay: BSK_SAg_IL8: BioMAP Diversity Plus: SAg Assay for Interleukin-8 (IL8) Biomarker Activity (AID 2283094); conditions: primary human HUVEC with PBMC; actives raise or lower the signal
# Method in brief: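 Human umbilical vein endothelial cells co-cultured with PBMC, stimulated with superantigen; IL-8 measured by ELISA 24 h after chemical dosing. Bidirectional fitting versus DMSO; SRB staining in parallel cultures tracks cytotoxicity.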
# [9] = BSK_SAg_Proliferation: Cell Proliferation Assessment in the BioMAP Diversity Plus: SAg Assay (AID 2283095); conditions: primary human HUVEC with PBMC
# Method in brief: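 Human umbilical vein endothelial cells co-cultured with PBMC; sulforhodamine B total-protein staining (0.1% SRB after 10% TCA fixation, absorbance 560 nm) at 96 h in sub-confluent culture. Fitted bidirectionally against DMSO.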
# [10] = BSK_SAg_SRB: Viability Assessment in the BioMAP Diversity Plus: SAg Assay (AID 2283096); conditions: primary human HUVEC with PBMC;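 note: cells read one day after compound addition; hits may be either gain or loss of signal compared with DMSO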
# Method in brief: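 Total protein by sulforhodamine B staining, 24 h after dosing, in HUVEC–PBMC co-culture; DMSO-referenced bidirectional fitting.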
# [11] = biological target: human CYP2B6, CYP2B6 (gene 1555) (UniProt P20813); assay: NVS_ADME_hCYP2B6: NovaScreen (NVS) CYP450-related Enzyme Activity (ADME) Assay for human CYP2B6 (AID 2283101; active = hit-call score of the fitted dose curve at least 0.9, where 1 is the maximum)
# Method in brief: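 Cell-free recombinant enzyme assay with a fluorogenic substrate; fluorescence intensity read 1 hour after dosing. Loss of signal relative to acetonitrile negative control indicates inhibition. Primary screen run in duplicate at 10 uM, actives then tested in concentration series.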
# [12] = biological target: human CYP1A2, CYP1A2 (gene 1544) (UniProt P05177); assay: NVS_ADME_hCYP1A2: NovaScreen (NVS) CYP450-related Enzyme Activity (ADME) Assay for human CYP1A2 (AID 2283102; active = hit-call score of the fitted dose curve at least 0.9, where 1 is the maximum;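 note: potency for inhibition since loss of fluorescence marks reduced CYP1A2 activity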)
# Method in brief: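 Enzyme activity of insect-cell-expressed human CYP1A2 measured by fluorescence 0.5 h after compound addition, relative to acetonitrile. Compounds first tested in duplicate at 10 uM, actives followed up in concentration series.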
# [13] = biological target: human CYP2D6, CYP2D6 (gene 1565) (UniProt P10635); assay: NVS_ADME_hCYP2D6: NovaScreen (NVS) CYP450-related Enzyme Activity (ADME) Assay for human CYP2D6 (AID 2283107; active = hit-call score of the fitted dose curve at least 0.9, where 1 is the maximum)
# Method in brief: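 Fluorescence readout of recombinant CYP2D6 (insect-cell derived) activity after 1 h incubation with test chemical. Acetonitrile served as baseline, loss-of-signal direction. Single-concentration duplicate screening at 10 uM preceded concentration-response retesting.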
# [14] = biological target: human CYP2C9, CYP2C9 (gene 1559) (UniProt P11712); assay: NVS_ADME_hCYP2C9: NovaScreen (NVS) CYP450-related Enzyme Activity (ADME) Assay for human CYP2C9 (AID 2283108; active = hit-call score of the fitted dose curve at least 0.9, where 1 is the maximum)
# Method in brief: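 Fluorescence readout of CYP2C9 activity (SF9-expressed human enzyme) at 0.75 h. The primary screen used 10 uM in duplicate, with concentration-response follow-up for actives; acetonitrile was the negative control.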
# [15] = biological target: Cytochrome P450 2C19 (Homo sapiens) (UniProt P33261); assay: NVS_ADME_hCYP2C19: NovaScreen (NVS) CYP450-related Enzyme Activity (ADME) Assay for human CYP2C19 (AID 2283113; active = hit-call score of the fitted dose curve at least 0.9, where 1 is the maximum;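 note: potency for inhibition seen as loss of fluorescent signal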)
# Method in brief: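 Compounds first screened in duplicate at 10 uM, then confirmed in concentration series. Insect-cell-expressed human CYP2C19 turned over a fluorogenic substrate, and fluorescence was read after 1 h. Inhibition taken as signal loss relative to acetonitrile.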
# [16] = read-out: CD69, CD69 (gene 969); assay: BSK_SAg_CD69: BioMAP Diversity Plus: SAg Assay for CD69 Biomarker Activity (AID 2283089); conditions: primary human HUVEC with PBMC; actives raise or lower the signal;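 for AC50: cell surface CD69 protein quantified by ELISA with fluorescence detection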
# Method in brief: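 Primary human vascular co-culture (umbilical vein endothelium with peripheral blood mononuclear cells) exposed to test chemical for 24 h. CD69 levels quantified by fluorescence ELISA; DMSO served as negative control for bidirectional fitting.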
# [17] = biological target: Cytochrome P450 3A4 (Homo sapiens) (UniProt P08684); assay: NVS_ADME_hCYP3A4: NovaScreen (NVS) CYP450-related Enzyme Activity (ADME) Assay for human CYP3A4 (AID 2283110; active = hit-call score of the fitted dose curve at least 0.9, where 1 is the maximum)
# Method in brief: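 Compounds were first screened in duplicate at 10 uM against recombinant CYP3A4 produced in insect cells, then actives were run in concentration series. Enzyme activity was measured by fluorescence after 0.33 hour, with acetonitrile as baseline.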
# E-selectin (Homo sapiens), sequence (P16581 whole entry, looked up): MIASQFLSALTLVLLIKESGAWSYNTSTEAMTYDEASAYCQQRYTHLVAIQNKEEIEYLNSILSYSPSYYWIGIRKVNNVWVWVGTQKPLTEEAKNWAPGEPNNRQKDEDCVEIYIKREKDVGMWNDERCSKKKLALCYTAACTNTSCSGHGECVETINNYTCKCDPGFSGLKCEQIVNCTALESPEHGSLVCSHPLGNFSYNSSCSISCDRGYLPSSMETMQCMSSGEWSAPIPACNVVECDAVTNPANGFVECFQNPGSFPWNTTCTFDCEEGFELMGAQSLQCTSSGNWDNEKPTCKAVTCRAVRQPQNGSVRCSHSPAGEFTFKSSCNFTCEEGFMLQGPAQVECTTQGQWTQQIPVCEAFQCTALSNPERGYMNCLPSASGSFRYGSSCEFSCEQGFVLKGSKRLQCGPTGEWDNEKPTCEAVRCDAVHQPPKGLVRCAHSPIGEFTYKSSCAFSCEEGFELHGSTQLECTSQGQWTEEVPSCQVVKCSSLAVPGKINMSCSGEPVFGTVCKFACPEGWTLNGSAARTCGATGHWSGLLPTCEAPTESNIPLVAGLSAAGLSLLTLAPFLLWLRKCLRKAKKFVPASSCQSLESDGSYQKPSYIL
# human CYP2C9, CYP2C9 (gene 1559), sequence (P11712 whole entry, looked up): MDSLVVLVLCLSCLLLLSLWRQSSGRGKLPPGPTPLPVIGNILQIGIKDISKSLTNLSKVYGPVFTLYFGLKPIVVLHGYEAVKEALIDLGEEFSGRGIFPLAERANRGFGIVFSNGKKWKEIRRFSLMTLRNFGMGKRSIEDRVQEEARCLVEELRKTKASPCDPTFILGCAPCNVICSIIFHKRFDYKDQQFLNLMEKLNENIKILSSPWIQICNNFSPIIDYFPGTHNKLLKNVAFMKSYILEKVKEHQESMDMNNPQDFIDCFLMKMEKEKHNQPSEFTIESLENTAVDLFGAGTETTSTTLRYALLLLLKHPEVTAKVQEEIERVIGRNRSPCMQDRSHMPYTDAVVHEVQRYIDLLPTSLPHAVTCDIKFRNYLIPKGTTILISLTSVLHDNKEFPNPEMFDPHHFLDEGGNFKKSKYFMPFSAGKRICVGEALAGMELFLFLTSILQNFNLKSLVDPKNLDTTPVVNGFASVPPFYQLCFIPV
# Cytochrome P450 3A4 (Homo sapiens), sequence (P08684 whole entry, looked up): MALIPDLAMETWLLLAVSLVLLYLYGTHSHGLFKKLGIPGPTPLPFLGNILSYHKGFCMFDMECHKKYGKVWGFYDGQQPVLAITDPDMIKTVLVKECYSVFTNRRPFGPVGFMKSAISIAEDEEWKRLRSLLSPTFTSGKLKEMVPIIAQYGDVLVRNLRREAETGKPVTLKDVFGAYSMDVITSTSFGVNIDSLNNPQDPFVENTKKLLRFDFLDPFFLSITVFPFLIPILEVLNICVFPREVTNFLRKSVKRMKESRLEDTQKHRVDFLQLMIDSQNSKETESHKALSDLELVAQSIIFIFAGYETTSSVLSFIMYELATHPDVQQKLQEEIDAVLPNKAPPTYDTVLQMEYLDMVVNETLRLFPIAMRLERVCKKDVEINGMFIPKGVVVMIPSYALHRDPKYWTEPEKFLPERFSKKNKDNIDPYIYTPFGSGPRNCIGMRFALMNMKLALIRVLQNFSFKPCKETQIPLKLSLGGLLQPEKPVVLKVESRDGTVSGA
# human CYP2B6, CYP2B6 (gene 1555), sequence (P20813 whole entry, looked up): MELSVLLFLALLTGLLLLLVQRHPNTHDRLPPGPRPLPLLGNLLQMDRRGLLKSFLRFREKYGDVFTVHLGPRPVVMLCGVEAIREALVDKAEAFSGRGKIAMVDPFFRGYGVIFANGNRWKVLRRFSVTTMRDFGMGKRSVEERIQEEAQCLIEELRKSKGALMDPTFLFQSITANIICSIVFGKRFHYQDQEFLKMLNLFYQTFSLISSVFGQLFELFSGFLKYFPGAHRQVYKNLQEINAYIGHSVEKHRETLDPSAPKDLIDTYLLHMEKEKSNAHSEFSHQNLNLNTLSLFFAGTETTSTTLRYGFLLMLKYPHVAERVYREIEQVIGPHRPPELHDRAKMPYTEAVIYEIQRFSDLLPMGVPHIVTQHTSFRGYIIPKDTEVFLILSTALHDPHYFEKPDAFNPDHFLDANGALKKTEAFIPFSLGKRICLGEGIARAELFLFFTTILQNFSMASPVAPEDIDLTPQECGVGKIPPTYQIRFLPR
# human CYP1A2, CYP1A2 (gene 1544), sequence (P05177 whole entry, looked up): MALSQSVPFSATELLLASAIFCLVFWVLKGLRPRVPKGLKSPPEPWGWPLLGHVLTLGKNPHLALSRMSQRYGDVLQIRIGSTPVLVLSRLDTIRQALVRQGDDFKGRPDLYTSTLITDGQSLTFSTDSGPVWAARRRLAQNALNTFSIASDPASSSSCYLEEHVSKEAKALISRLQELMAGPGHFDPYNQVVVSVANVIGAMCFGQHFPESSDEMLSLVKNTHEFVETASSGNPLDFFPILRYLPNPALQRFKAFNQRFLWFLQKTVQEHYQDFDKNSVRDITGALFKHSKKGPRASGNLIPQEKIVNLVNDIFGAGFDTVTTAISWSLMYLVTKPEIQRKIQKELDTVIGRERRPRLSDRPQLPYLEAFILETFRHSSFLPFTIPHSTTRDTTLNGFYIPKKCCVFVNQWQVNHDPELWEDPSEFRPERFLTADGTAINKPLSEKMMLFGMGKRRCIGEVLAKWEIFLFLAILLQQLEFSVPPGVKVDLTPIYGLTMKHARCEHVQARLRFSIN
# human CYP2D6, CYP2D6 (gene 1565), sequence (P10635 whole entry, looked up): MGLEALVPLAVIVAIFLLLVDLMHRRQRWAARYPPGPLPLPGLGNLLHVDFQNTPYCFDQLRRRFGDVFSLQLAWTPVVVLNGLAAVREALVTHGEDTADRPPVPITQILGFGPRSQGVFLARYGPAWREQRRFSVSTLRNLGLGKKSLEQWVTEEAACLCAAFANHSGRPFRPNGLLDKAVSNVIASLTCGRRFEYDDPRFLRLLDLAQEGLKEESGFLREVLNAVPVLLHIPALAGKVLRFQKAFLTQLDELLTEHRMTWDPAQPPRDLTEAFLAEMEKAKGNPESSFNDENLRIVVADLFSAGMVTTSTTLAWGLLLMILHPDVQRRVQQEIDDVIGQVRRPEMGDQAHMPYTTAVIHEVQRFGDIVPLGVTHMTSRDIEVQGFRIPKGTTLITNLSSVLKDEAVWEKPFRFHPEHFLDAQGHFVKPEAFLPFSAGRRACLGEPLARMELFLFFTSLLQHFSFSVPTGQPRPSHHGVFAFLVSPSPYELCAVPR
smiles,measurement,setting,value
Cc1ccc(O)cc1,outcome,[1],inactive
same,outcome,[2],inactive
same,outcome,[3],inactive
same,outcome,[4],inactive
same,outcome,[5],inactive
same,outcome,[6],inactive
same,outcome,[7],inactive
same,outcome,[8],inactive
same,outcome,[9],inactive
same,outcome,[10],inactive
Cc1[nH]cnc1C[C@H]1CCc2c(C)c3ccccc3n2C1=O,AC50,[1],32.9 µM (active)
same,AC50,[2],31.2 µM (active)
same,AC50,[4],27.8 µM (active)
same,AC50,[5],30.8 µM (active)
same,AC50,[6],31.9 µM (active)
same,AC50,[7],30.7 µM (active)
same,AC50,[8],24.7 µM (active)
same,AC50,[9],31 µM (active)
same,AC50,[10],26.8 µM (active)
same,AC50,[11],4.01 µM (active)
same,AC50,[12],1.78 µM (active)
same,AC50,[13],3.98 µM (active)
same,AC50,[14],1.77 µM (active)
same,AC50,[15],0.636 µM (active)
CCCCC(CC)COC(=O)c1ccc(C(=O)OCC(CC)CCCC)cc1 (stereo not given),outcome,[1],inactive
same,outcome,[2],inactive
same,outcome,[16],inactive
same,outcome,[4],inactive
same,outcome,[5],inactive
same,outcome,[6],inactive
same,outcome,[7],inactive
same,outcome,[9],inactive
same,outcome,[10],inactive
O=C(NS(=O)(=O)/C=C/c1ccccc1)c1ccc(F)cc1Cl,outcome,[1],inactive
same,outcome,[2],inactive
same,AC50,[3],9.37 µM (active)
same,outcome,[4],inactive
same,outcome,[5],inactive
same,outcome,[6],inactive
same,outcome,[7],inactive
same,outcome,[8],inactive
same,AC50,[9],8.5 µM (active)
same,outcome,[10],inactive
same,AC50,[14],6.85 µM (active)
O=c1n(CC2CO2)c(=O)n(CC2CO2)c(=O)n1CC1CO1 (stereo not given),AC50,[1],21.8 µM (active)
same,AC50,[2],18.5 µM (active)
same,AC50,[4],20 µM (active)
same,AC50,[5],10.7 µM (active)
same,outcome,[6],inactive
same,outcome,[7],inactive
same,AC50,[8],20 µM (active)
same,AC50,[9],10.6 µM (active)
same,AC50,[10],17.5 µM (active)
CCOc1cccc(-n2cc(C(=O)N3CCN(c4cc(C(=O)O)c5ccccc5c4)CC3)nc2-c2ccc(C)cc2)c1,AC50,[1],14.2 µM (active)
same,AC50,[2],28.2 µM (active)
same,AC50,[3],13.6 µM (active)
same,AC50,[4],28.3 µM (active)
same,AC50,[5],19.2 µM (active)
same,AC50,[6],35.4 µM (active)
same,AC50,[7],26.9 µM (active)
same,AC50,[8],11.4 µM (active)
same,AC50,[9],24.6 µM (active)
same,AC50,[10],14.1 µM (active)
CCCCCCCCCCCCCCCO,AC50,[1],32.4 µM (active)
same,AC50,[2],32.6 µM (active)
same,AC50,[16],31.7 µM (active)
same,AC50,[4],33.3 µM (active)
same,AC50,[5],33.5 µM (active)
same,outcome,[6],inactive
same,AC50,[7],30.7 µM (active)
same,AC50,[8],28.6 µM (active)
same,AC50,[9],29.5 µM (active)
same,AC50,[10],34.6 µM (active)
O=C(O)c1cccc(N(Cc2cccnc2)c2ccc(OC(F)F)c(OC(F)F)c2)c1,AC50,[1],15.9 µM (active)
same,AC50,[2],3.61 µM (active)
same,AC50,[4],6.77 µM (active)
same,AC50,[5],1.81 µM (active)
same,outcome,[6],inactive
same,outcome,[7],inactive
same,AC50,[8],2.31 µM (active)
same,AC50,[9],7.83 µM (active)
same,outcome,[10],inactive
same,AC50,[14],6.14 µM (active)
same,AC50,[17],6.01 µM (active)
same,AC50,[15],4.98 µM (active)
